The text below walks through data of PubChem BioAssay.

Test [1] relates to Plasmodium falciparum Sir2 (PF13_0152, Sir2A). The experiment in a line: pfSir2 binders on small-molecule microarrays, primary screen, biochemical, small-molecule microarray, 635 nm fluorescence (AID 1098).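 Also: score merges spot fluorescence intensity with its signal-to-noise ratio.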 The note with it: small-molecule microarray binding, fluorescence 635 nm; higher = more signal.
Test [2] in a line: small-molecule microarray binders of probe aDKK1, primary screen, biochemical, biotinylated probe, 635/667 nm fluorescence (AID 1099).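 Also: score merges 667nm spot fluorescence with signal to noise across triplicate slides.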 The note with it: higher = more signal.
Test [3] is described as follows: small-molecule microarray binders of probe aCHRDL2, primary screen, biochemical, biotinylated probe, 635/667 nm fluorescence (AID 1100). The note with it: higher = more signal.
Test [4] is described as follows: splicing luciferase reporter signal modulators, primary screen, spliceosome inhibition project, cell-based, HEK293, splice +/- reporter (AID 1101).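 Also: HEK293 cells carrying a splicing-competent luciferase reporter gene; test concentration not given here.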 The note with it: luminescence, 24 h, higher = more signal, called active from +8 up or from −8 down. In general terms: In a reporter assay the amount or activity of a reporter protein is the signal.
Test [5] concerns the target Fibroblast growth factor 10 (Homo sapiens) (UniProt O15520). The experiment in a line: FGF10 binders on small-molecule microarrays, primary screen, biochemical, small-molecule microarray, 635 nm fluorescence (AID 1102). The note with it: FGF10 binding, fluorescence 635 nm, higher = more signal.
Test [6] relates to glycogen synthase kinase-3 (GSK3A per assay name; protocol says GSK3B). The experiment in a line: GSK3 binders on small-molecule microarrays, primary screen, biochemical, small-molecule microarray, 635 nm fluorescence, GSK3A (AID 1103). Also: the record names both GSK3A and GSK3B. The note with it: small-molecule microarray binding, fluorescence 635 nm; higher = more signal.
Test [7] concerns the target Epidermal growth factor receptor (Homo sapiens) (UniProt P00533). The experiment in a line: EGFR binders on small-molecule microarrays, primary screen, biochemical, small-molecule microarray, 635 nm fluorescence (AID 1104).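 Also: score merges 667 nm emission intensity with spot signal to noise over triplicate slides.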 The note with it: EGFR binding, higher = more signal.
Test [8] concerns the target Follistatin-related protein 3 (Homo sapiens) (UniProt O95633). The experiment in a line: FSTL3 binders on small-molecule microarrays, primary screen, biochemical, small-molecule microarray, 635 nm fluorescence (AID 1105).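 Also: score merges emission near 667 nm and signal to noise per printed spot across three slides.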 The note with it: FSTL3 binding, higher = more signal.
Test [9] has as its target Dickkopf-related protein 1 (Homo sapiens) (UniProt O94907). The experiment in a line: DKK1 binders on small-molecule microarrays, primary screen, biochemical, small-molecule microarray, 635 nm fluorescence scan (AID 1106).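 Also: score merges emission near 667 nm with signal to noise over three replicate slides.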 The note with it: DKK1 binding, higher = more signal.
Test [10] has as its system Inhibin beta A chain (activin A). The experiment in a line: INHBA (activin A) binders on microarrays, primary screen, biochemical, small-molecule microarray, 635 nm fluorescence scan (AID 1107).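 Also: mouse activin A protein probed at 4.33 µg/mL on printed slides; score merges bound-protein fluorescence near 667 nm with spot signal-to-noise.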 The note with it: small-molecule microarray binding, higher = more signal.
Test [11] has as its system Human papillomavirus type 1a protein E7 (residues 44-93). The experiment in a line: HPV1a E7 fragment binders on microarrays, primary screen, biochemical, small-molecule microarray, residues 44-93, 635 nm fluorescence (AID 1108).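 Also: E7 fragment applied at 1 µg/mL in TBST for 1 h at 4 C; score combines spot fluorescence with its signal to noise ratio.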 The note with it: small-molecule microarray binding, fluorescence 635 nm; higher = more signal.
Test [12] can be described thus: modulators of HCV replicon luciferase signal, primary screen, HCV replication inhibitor project, Huh7 cells, luciferase reporter (AID 1109).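 Also: huh7 hepatoma cells harbouring a luciferase neomycin HCV replicon reporter; luciferase luminescence as measure of HCV replicon replication; test concentration not given here.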 The note with it: 48 h, higher = more signal. On the technique in general: In antiviral work, replicon cells carry a viral genome segment that copies itself.
Test [13] deals with Left-right determination factor 2 (Homo sapiens) (UniProt O00292). The experiment in a line: LEFTY2 binders on small-molecule microarrays, primary screen, biochemical, small-molecule microarray, 635 nm fluorescence scan (AID 1110). The note with it: LEFTY2 binding, higher = more signal.
Sequence of Left-right determination factor 2 (Homo sapiens) (O00292 whole entry, looked up): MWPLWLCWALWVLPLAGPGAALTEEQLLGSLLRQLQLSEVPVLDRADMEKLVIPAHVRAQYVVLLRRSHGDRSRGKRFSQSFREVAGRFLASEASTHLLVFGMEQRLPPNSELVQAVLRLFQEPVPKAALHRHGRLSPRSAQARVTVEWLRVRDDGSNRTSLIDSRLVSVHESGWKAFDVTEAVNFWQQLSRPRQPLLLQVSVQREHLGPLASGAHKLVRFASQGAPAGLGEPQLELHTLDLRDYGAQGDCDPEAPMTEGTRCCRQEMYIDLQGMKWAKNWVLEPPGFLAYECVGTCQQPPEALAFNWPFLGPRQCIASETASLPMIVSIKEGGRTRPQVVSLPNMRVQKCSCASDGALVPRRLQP
Test [14] has as its target Calmodulin-1 (Homo sapiens) (UniProt P0DP23). The experiment in a line: CALM1 binders on microarrays, EGTA buffer, profiling panel, biochemical, small-molecule microarray, Cy5-labelled CALM1 (AID 1111).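 Also: labelled calmodulin applied in Tris saline Tween buffer holding calcium plus EGTA and DTT.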 The note with it: Cy5-CALM1 binding fluorescence, higher = more signal.
Test [15] shares this target. The experiment in a line: calcium-bound CALM1 binders on microarrays, profiling panel, artefact control for SMM control-protein annotation, biochemical, small-molecule microarray, Cy5-labelled CALM1, plus calcium (AID 1112).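 Also: score merges spot fluorescence with signal to noise from triplicate slides.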 The note with it: Cy5-CALM1 binding fluorescence, higher = more signal.
A short description of test [16]: small-molecule microarray binders of probe aWnt5a, primary screen, biochemical, biotinylated probe, 635/667 nm fluorescence (AID 1113).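 Also: score merges 667 nm fluorescence intensity with signal-to-noise per printed feature.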 The note with it: higher = more signal.
The nature of test [17]: small-molecule microarray binders of probe aShh, primary screen, biochemical, biotinylated probe, 635/667 nm fluorescence (AID 1114).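 Also: probe is biotin-labelled aShh protein from a stem cell growth factor screen; measures binding of labelled protein to compounds printed on the slide; score merges feature fluorescence at 667 nm with signal-to-noise.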 The note with it: higher = more signal.
Test [18] in a line: small-molecule microarray binders of probe aNog, primary screen, biochemical, biotinylated probe, 635/667 nm fluorescence (AID 1115).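 Also: probe is biotinylated aNog protein used at 0.15 µg/mL for 1 h at 4 C; z-score combines 667 nm fluorescence of each spot with its signal to noise.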 The note with it: higher = more signal.
The target of test [19] is Torsin-1A-interacting protein 1 (Homo sapiens) (UniProt Q5JTV8). The experiment in a line: LAP1 binders from COS7 cell lysate, primary screen, small-molecule microarray, 635/667 nm fluorescence (AID 1116). The note with it: COS7-hLAP1 lysate binding, 635 nm fluorescence, higher = more signal.
Sequence of Torsin-1A-interacting protein 1 (Homo sapiens) (Q5JTV8 whole entry, looked up): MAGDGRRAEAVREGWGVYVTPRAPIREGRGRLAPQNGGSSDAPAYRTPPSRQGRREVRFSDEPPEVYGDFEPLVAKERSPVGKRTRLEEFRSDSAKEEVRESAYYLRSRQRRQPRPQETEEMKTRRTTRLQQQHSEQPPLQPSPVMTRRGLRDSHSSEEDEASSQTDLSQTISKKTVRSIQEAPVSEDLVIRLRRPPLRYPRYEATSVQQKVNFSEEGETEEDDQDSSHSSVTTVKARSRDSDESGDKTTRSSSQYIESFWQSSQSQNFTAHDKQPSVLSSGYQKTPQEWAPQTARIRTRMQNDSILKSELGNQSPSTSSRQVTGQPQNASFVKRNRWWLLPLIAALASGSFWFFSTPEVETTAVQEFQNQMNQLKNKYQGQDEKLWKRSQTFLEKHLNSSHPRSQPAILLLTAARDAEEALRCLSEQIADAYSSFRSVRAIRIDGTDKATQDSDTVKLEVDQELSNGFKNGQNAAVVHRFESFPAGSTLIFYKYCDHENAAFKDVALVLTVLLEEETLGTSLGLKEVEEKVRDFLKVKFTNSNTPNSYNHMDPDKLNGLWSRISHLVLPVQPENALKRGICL
In test [20] the target is Alpha-bungarotoxin (Bungarus multicinctus) (UniProt P60615). The experiment in a line: alpha-bungarotoxin binders on microarray, profiling panel, artefact control for SMM control protein annotation, biochemical, small-molecule microarray, Alexa647 label, 635/667 nm fluorescence (AID 1117). The note with it: alpha-BTX-A647 binding fluorescence, higher = more signal.
Sequence of Alpha-bungarotoxin (Bungarus multicinctus) (P60615 whole entry, looked up): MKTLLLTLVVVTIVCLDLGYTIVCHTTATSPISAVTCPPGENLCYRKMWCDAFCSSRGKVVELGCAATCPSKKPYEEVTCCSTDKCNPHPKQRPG

The source made the active and inactive calls.

Sequence of Fibroblast growth factor 10 (Homo sapiens) (O15520 whole entry, looked up): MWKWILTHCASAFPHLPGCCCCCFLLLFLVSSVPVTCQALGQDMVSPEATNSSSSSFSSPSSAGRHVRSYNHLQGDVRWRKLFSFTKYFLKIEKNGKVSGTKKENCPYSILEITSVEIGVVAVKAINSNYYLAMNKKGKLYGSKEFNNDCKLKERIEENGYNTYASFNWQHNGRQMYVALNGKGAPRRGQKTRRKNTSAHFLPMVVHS
Sequence of Dickkopf-related protein 1 (Homo sapiens) (O94907 whole entry, looked up): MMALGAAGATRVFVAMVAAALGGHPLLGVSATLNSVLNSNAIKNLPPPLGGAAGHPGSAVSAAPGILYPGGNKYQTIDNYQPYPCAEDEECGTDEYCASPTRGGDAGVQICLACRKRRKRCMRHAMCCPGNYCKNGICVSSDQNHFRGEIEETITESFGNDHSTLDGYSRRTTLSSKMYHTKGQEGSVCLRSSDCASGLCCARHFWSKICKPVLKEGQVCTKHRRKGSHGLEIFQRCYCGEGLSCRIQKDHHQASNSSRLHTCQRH
Sequence of Epidermal growth factor receptor (Homo sapiens) (P00533 whole entry, looked up): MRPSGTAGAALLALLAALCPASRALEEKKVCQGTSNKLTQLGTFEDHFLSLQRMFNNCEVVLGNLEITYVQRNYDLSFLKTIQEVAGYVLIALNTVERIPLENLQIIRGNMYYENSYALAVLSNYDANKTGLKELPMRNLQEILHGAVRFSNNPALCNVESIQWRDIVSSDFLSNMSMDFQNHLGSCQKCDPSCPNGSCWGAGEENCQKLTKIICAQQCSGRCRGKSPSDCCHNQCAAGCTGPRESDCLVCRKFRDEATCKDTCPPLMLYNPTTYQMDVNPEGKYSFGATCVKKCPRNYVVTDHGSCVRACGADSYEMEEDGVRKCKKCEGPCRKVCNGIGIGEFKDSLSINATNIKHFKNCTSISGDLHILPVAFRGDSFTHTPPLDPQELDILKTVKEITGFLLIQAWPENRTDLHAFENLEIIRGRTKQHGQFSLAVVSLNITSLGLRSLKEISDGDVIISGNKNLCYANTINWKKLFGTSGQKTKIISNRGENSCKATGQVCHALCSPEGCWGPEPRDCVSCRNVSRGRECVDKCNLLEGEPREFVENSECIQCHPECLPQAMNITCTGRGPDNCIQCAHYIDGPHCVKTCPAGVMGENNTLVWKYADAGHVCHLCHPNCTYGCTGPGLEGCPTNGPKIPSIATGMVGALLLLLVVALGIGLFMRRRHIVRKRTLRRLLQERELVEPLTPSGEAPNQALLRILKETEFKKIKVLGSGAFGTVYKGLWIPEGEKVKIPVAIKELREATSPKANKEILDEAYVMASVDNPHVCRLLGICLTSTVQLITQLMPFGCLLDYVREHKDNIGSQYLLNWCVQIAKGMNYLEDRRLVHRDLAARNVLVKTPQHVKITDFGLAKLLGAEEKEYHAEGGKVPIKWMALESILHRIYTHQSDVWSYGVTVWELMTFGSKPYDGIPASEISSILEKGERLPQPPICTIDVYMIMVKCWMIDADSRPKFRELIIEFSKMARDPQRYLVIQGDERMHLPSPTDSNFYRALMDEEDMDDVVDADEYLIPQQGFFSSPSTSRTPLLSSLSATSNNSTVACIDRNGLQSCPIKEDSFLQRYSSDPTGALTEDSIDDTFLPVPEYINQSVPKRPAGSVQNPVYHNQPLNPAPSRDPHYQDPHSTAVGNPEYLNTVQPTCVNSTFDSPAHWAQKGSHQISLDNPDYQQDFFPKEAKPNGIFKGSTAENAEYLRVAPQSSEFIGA
Sequence of Follistatin-related protein 3 (Homo sapiens) (O95633 whole entry, looked up): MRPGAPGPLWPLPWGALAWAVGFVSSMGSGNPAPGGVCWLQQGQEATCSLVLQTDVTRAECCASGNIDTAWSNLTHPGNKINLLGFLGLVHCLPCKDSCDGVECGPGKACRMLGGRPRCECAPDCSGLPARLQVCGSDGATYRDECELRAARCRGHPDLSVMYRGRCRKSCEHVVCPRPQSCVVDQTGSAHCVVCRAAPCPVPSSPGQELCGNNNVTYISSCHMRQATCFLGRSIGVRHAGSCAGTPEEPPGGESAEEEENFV

For `O=C1O[C@H](c2ccccc2)[C@H](c2ccccc2)N2[C@H]1[C@@H](C(=O)O)[C@]1(C(=O)Nc3ccc(C#CC4(O)CCCCCC4)cc31)[C@H]2c1ccccc1OCCO`, the composite z-score is 1.5 in test [1]; 0.0035 in test [2]; -0.351 in [3]; 1.02 in test [5]; 1.29 in test [6]; 0.24 in test [7]. For the same compound, the composite z-score in test [8] stood at 0.69; in test [9] it was 0.195; in [10] it was 0.745; in test [11], 1.11; in test [13] it was 0.39; in test [14] it was 1.99. The composite z-score in test [15] was found to be 1.03; in [16], 0.0839; in test [17] it was 0.459; in [18], 0.938; in test [19] it was 0.727; in [20] it was 1.95. Further, the z-score in test [4] was -0.767 (inactive); in test [12] it was -2.11.
As for `CC(C)[Si]1(C(C)C)OCc2cc(-c3ccc(-c4ccc(Cl)c(Cl)c4)o3)nc(-c3ccc(Oc4ccccc4)cc3)c21`, the composite z-score was -0.952 in [1]; 0.118 in test [2]; 0.745 in test [3]; -1.78 in test [5]; -2.03 in test [6]; -1.46 in test [7]. Moreover, the composite z-score in [8] was -2.09; in test [9], -2.01; in [10], 0.434; in [11], -1.76; in test [13], -1.44; in [14], -0.168. The composite z-score in [15] was 0.698; in test [16], -0.265; in test [17] it was -0.243; in test [18], -0.132; in [19] it was -1.22; in test [20], -1.55. Further, the z-score is -1.25 (inactive) in test [4] and -0.105 in test [12].
Consider `COC(=O)[C@@]1(Cc2ccc(F)cc2)[C@H]2c3cc(C(=O)N4CCCC4)n(Cc4ccc(C(F)(F)F)nc4)c3C[C@H]2CN1C(=O)c1ccccc1`, for which the composite z-score in test [1] was found to be 0.513; in [2], 0.16; in [3], 1.33; in test [5] it was 0.472; in test [6] it was 1.3; in test [7], 0.643. Besides, the composite z-score in [8] is 1.19; in [9], -0.417; in [10] it was 0.843; in [11], 1.18; in [13], 0.0089; in [14], 2.16. Further, the composite z-score in test [15] was 0.557; in [16], 0.106; in test [17], -0.382; in [18], -1.06; in test [19], 0.873; in [20], 0.615. Besides, the z-score in test [4] is -0.375 (inactive); in test [12] it was -2.15.
In the case of `O=C1O[C@@H](c2ccccc2)[C@@H](c2ccccc2)N2[C@@H](c3ccccc3OCCO)[C@]3(C(=O)Nc4ccc(C#CC5(O)CCCCCC5)cc43)[C@@H](C(=O)N3CCCCCCC3)[C@H]12`, the composite z-score in test [1] is 2.16; in test [2] it was 3.21; in [3] it was 1.84; in test [5], 1.66; in test [6], 1.45; in test [7], 2.09. Further, the composite z-score was determined as 1.77 in test [8]; 2.68 in [9]; 1.91 in test [10]; 1.61 in test [11]; 1.87 in [13]; 3.06 in test [14]. Besides, the composite z-score is 1.82 in test [15]; 1.65 in test [16]; 3.04 in [17]; 3.8 in test [18]; 5.6 in [19]; 4.54 in test [20]. The z-score in [4] is -1.3 (inactive); in test [12], -2.22.
With `O=C1c2ccccc2[C@@]2(Cc3ccccc3N(CC(F)(F)F)C2=O)[C@H](c2ccc(CO)cc2)N1Cc1ccccc1`, the composite z-score in [1] was -0.33; in test [2] it was -0.449; in test [3] it was -0.419; in test [5], -0.0636; in test [6], 0.387; in test [7], -0.171. For the same compound, the composite z-score in test [8] was 0.766; in [9] it was 0.309; in [10] it was 1.32; in test [11], -0.143; in test [13], 0.2; in test [14], -0.469. For the same compound, the composite z-score in [15] was 0.457; in test [16] it was 0.0371; in [17], 0.0178; in test [18], -0.238; in test [19], -0.131; in test [20], -0.0056. The results for the z-score in test [4] and in [12] were -0.719 (inactive) and -1.22, respectively.
